# Results filed as inconclusive are left out. Entries that show only a call come without a potency. Calls of active or inactive are those of the source. Calls follow the shape of the dose curve; as a rule, active = well fitted inhibition curve with a large enough effect; inconclusive = small, poorly fitted or top-dose-only effect; inactive = flat fitted curve, though single readings scatter.
# Assay: qHTS to identify inhibitors of the type 1 interferon - major histocompatibility complex class I in skeletal muscle: primary screen against the NCATS LOPAC collection (AID 1347405);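 also: lytic HiBiT luminescence reporting HLA-B protein level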
# Settings: iHSKM muscle cells, IFN-b-induced MHC-I HiBiT luminescence, 24 h; series mostly up to 45.9 µM
# Procedure, shortened: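 Cells: C25cl48 human myoblasts, HiBiT-tagged HLA-B*08:01, stimulated with IFN-beta 4.0 ng/ml. Compounds are titrated 1:4.3 over 7 points from 46 uM final and incubated 24 hrs; endogenous MHC class I is quantified by HiBiT lytic luminescence.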
# Potency is read from the fitted curve at half-maximal effect.
row,Structure (SMILES),Potency
1,Nc1ncnc2c1ncn2[C@@H]1O[C@H](COP(=O)(O)OP(=O)(O)OP(=O)(O)OP(=O)(O)OC[C@@H]2O[C@H](n3cnc4c(N)ncnc43)[C@@H](O)[C@H]2O)[C@@H](O)[C@H]1O,inactive
2,CC(C)c1cccc(C(C)C)c1N1C(=O)c2ccc(O)cc2C1=O,inactive
3,NC(CCCP(=O)(O)O)C(=O)O (configuration not stated),inactive
4,CC(=O)/C=C1\C(=O)N(C)c2ccccc21,22.4 µM (active)
5,Oc1ccccc1O,inactive
6,NCCCS(=O)(=O)O,inactive
7,Nc1nc(Cl)nc2c1ncn2[C@@H]1O[C@H](COP(=O)(O)OP(=O)(O)OP(=O)(O)O)[C@@H](O)[C@H]1O,inactive
8,Cn1c(=O)c(-c2c(Cl)cccc2Cl)cc2cnc(Nc3ccc(N4CCOCC4)cc3)nc21,0.631 µM (active)
9,CN(C)CCC(c1ccc(Cl)cc1)c1ccccn1 (configuration not stated),inactive
10,O=C(O)c1cc(=O)c2c(Cl)cc(Cl)cc2[nH]1,inactive
11,Fc1ccc2[nH]c(CN3CCN(c4ccccn4)CC3)cc2c1,inactive
12,COc1ccc2c(c1)CCC1C2CC[C@@]2(C)C1CC[C@@H]2NCCCCCCN1C(=O)CCC1=O (some centres not stated),inactive
13,O=[N+]([O-])c1ccc(CNc2nc(NCc3cccc(C(F)(F)F)c3)nc3nc[nH]c23)cc1,inactive
14,CC1CN(S(=O)(=O)c2cccc3cnccc23)CCN1 (configuration not stated),inactive
15,CC(C)(NS(=O)(=O)c1ccc(Oc2ccc(F)cc2)cc1)C(=O)NO,inactive
16,CNC(=O)[C@H]1O[C@@H](n2cnc3c(NCc4ccc(N)cc4)ncnc32)[C@H](O)[C@@H]1O,inactive
17,O=C(/C=C/c1ccc(O)c(O)c1)OCCc1ccccc1,inactive

# From PubChem BioAssay (NCATS)
